A number with no mark means an inactive call. For part of these data: Results with a measured potency or affinity are listed apart. Calls of active or inactive are those of the source. The rule behind the calls is not given here.

The record followed here is PubChem BioAssay (NCATS).

The conditions of test [1]: Ebola virus entry assay, green fluorescence channel.
For test [2] the following is noted: Ebola virus entry assay, blue channel fluorescence.
The conditions of test [3]: Ebola virus entry assay, ratio channel.
The conditions of test [4]: Ebola virus entry assay, green channel fluorescence.
The conditions of test [5]: Ebola virus entry assay, reporter ratio channel; Channel type: primary.
For test [6] the following is noted: Ebola virus entry assay, blue channel (ratio component).
Throughout, for efficacy: 0% is about no effect.

Take `CC(C)(C)c1ccc(C(=O)CCCCl)cc1`: the efficacy in test [1] is -23.2%. Besides, the call in test [2], in test [3], in test [4], in test [5] and in test [6] was inactive.
Take `C[C@H](N)[C@H](O)c1cccc(O)c1`: the efficacy in test [1] was -10.3%. Moreover, the result in test [2], in test [3], in test [4], in test [5] and in test [6] was inactive.
For `O=C1C(CCS(=O)c2ccccc2)C(=O)N(c2ccccc2)N1c1ccccc1` (centres undefined), the efficacy in test [1] is 28.5%. The call in test [2], in test [3], in test [4], in test [5] and in test [6] was inactive.
For the compound `CCCCCC1Nc2cc(C(F)(F)F)c(S(N)(=O)=O)cc2S(=O)(=O)N1` (centres undefined), the efficacy in test [1] is -15.8%. The compound was called inactive in test [2], in test [3], in test [4], in test [5] and in test [6].
Regarding `CCOC(=O)c1cccc(N)c1`, the efficacy in test [1] was 16.6%. Moreover, the compound was called inactive in test [2], in test [3], in test [4], in test [5] and in test [6].
Consider `CN(C)CC[C@@H](c1ccc(Cl)cc1)c1ccccn1`, for which the efficacy in test [1] was -31.3%. Further, the compound was called inactive in test [2], in test [3], in test [4], in test [5] and in test [6].
Turning to `COc1ccc2c(c1OC)C(=O)O[C@@H]2[C@H]1c2c(cc3c(c2OC)OCO3)CCN1C`, the efficacy in test [1] was -21%. The compound was classed as inactive in test [2], in test [3], in test [4], in test [5] and in test [6].
Consider `Clc1ccc(C(Cn2ccnc2)OCc2ccc(Sc3ccccc3)cc2)c(Cl)c1` (centres undefined), for which, in test [1], the efficacy is 29.2%. In addition, the call in test [2], in test [3], in test [4], in test [5] and in test [6] was inactive.
Turning to `CCOC(=O)c1ccc(C#Cc2ccc3c(c2)C(C)(C)CCS3)nc1`, the efficacy in test [1] is 24%. The result in test [2], in test [3], in test [4], in test [5] and in test [6] was inactive.
Regarding `CCN[C@@H]1C[C@H](N)[C@@H](OC2OC(CN)=CCC2N)[C@H](O)[C@H]1O[C@H]1OC[C@](C)(O)[C@H](NC)[C@H]1O` (some centres undefined), the efficacy in test [1] was -8.89%. In addition, the outcome in test [2], in test [3], in test [4], in test [5] and in test [6] was inactive.
Turning to `O=c1[nH]cnc2c1ncn2[C@@H]1O[C@H](CO)[C@@H](O)[C@H]1O`, the efficacy in test [1] is -42.8%. Further, the result in test [2], in test [3], in test [4], in test [5] and in test [6] was inactive.
In the case of `COCCc1ccc(OCC(O)CNC(C)C)cc1` (centres undefined), the efficacy in test [1] is -31.6%. For the same compound, the compound was called inactive in test [2], in test [3], in test [4], in test [5] and in test [6].
On to `CC(=C(CCOC(=O)C(C)C)SSC(CCOC(=O)C(C)C)=C(C)N(C=O)Cc1cnc(C)nc1N)N(C=O)Cc1cnc(C)nc1N`, for which the efficacy in test [1] is -18%. In addition, the result in test [2], in test [3], in test [4], in test [5] and in test [6] was inactive.
With `CCOCCOC(=O)/C=C/c1ccc(OC)cc1`, in test [1], the efficacy was 19.6%. In addition, the compound was classed as inactive in test [2], in test [3], in test [4], in test [5] and in test [6].
Regarding `C1CN2CCC1CC2`, in test [1], the efficacy was -16%. Further, the compound was classed as inactive in test [2], in test [3], in test [4], in test [5] and in test [6].
On to `Oc1ccc(C(O)CNCCCCCCNCC(O)c2ccc(O)c(O)c2)cc1O` (centres undefined), for which the efficacy in test [1] was 16%. The compound was classed as inactive in test [2], in test [3], in test [4] and in test [6]. Further, the AC50 in test [5] was 44.7 µM (active).
As to `Cc1c(N(C)C)c(=O)n(-c2ccccc2)n1C`, the efficacy in test [1] is 14.3%. Further, the call in test [2], in test [3], in test [4], in test [5] and in test [6] was inactive.
Regarding `O=C(O)CCc1nc(-c2ccccc2)c(-c2ccccc2)o1`, the efficacy in test [1] is 18.2%. The compound was called inactive in test [2], in test [3], in test [4], in test [5] and in test [6].
`NCC1CCC(C(=O)Oc2ccc(CCC(=O)O)cc2)CC1` (centres undefined): the efficacy in test [1] is 32.3%. Also, the call in test [2], in test [3], in test [4], in test [5] and in test [6] was inactive.
Regarding `CC(=O)Oc1ccc(C2(c3ccc(OC(C)=O)cc3)Oc3ccccc3NC2=O)cc1`, the efficacy in test [1] was -26.7%. Further, the result in test [2], in test [3], in test [4], in test [5] and in test [6] was inactive.
Regarding `C[C@H]1NCc2cc(-c3ccc4c(=O)c(C(=O)O)cn(C5CC5)c4c3OC(F)F)ccc21`, the efficacy in test [1] was -19.7%. Further, the compound was classed as inactive in test [2], in test [3], in test [4], in test [5] and in test [6].
For the compound `CC1(C)CO[C@@H](CC(=O)O)CN1`, the efficacy in test [1] was -12.4%. The compound was called inactive in test [2], in test [3], in test [4], in test [5] and in test [6].
In the case of `Cc1c(Cn2ccnc2)c2ccccc2n1CCC(=O)O`, the efficacy in test [1] is 14%. Also, the compound was called inactive in test [2], in test [3], in test [4], in test [5] and in test [6].
Take `CC(C)(C)C(=O)NCCCC(=O)O`: in test [1], the efficacy is -17.8%. The call in test [2], in test [3], in test [4], in test [5] and in test [6] was inactive.
As to `CCOC(=O)C(C#N)=C(c1ccccc1)c1ccccc1`, the efficacy in test [1] was 19.4%. Moreover, the call in test [2], in test [3], in test [4], in test [5] and in test [6] was inactive.
`CC(C)[N+](C)(CCC(C(N)=O)(c1ccccc1)c1ccccc1)C(C)C`: the efficacy in test [1] is 13.5%. Also, the call in test [2], in test [3], in test [4], in test [5] and in test [6] was inactive.
Take `CCCCCCCCCCCCCCCCCCOCC(O)CO` (centres undefined): the efficacy in test [1] is -25.1%. Further, the compound was classed as inactive in test [2], in test [3], in test [4], in test [5] and in test [6].
`CC(=O)[C@H]1CC[C@H]2[C@@H]3CC=C4C[C@@H](O)CC[C@]4(C)[C@H]3CC[C@]12C`: the efficacy in test [1] was -13.3%. The compound was called inactive in test [2], in test [3], in test [4], in test [5] and in test [6].
On to `O=C1OC(c2ccc(O)cc2)(c2ccc(O)cc2)c2ccccc21`, for which the efficacy in test [1] is -10.1%. In addition, the result in test [2], in test [3], in test [4], in test [5] and in test [6] was inactive.
